Sampled rows, rich in hits. Any-hit rate of the full collection: about 7.2%.
hNpr1 antagonist: antagonists of human natriuretic peptide receptor Npr1. P16066. HEK293 hNpr1 GloSensor cGMP, ANP-stimulated luminescence. Potency, µM (highest dose often 46.3 µM), for the others: top-dose activity change, negative = inhibition, most hits filed as inhibitors. 76,000 compounds, 1.6% hits. AID 1347048; calls by dose curve; note: nearly all actives have a fitted effect of over 60% in size
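Compound pre-incubated 30 min at room temperature on GloSensor-loaded HEK293 cells stably carrying hNpr1 and the pGS-40F cGMP biosensor. Stimulation uses hNppA at 0.1 nM final; luminescence is taken at baseline and 20 min post-agonist.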
Luciferase inh: Photinus pyralis luciferase inhibition; P08659; Potency, µM (doses to about 115 µM), most hits filed as inhibitors; purified P. pyralis luciferase, luminescence, biochemical; 76,000 compounds, 2.5% hits; note: nearly all actives have a fitted effect of over 65% in size
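Luminescence read by CCD imager after adding enzyme (10nM final) to wells holding compound, titrated in qHTS. Substrates 10uM each D-luciferin and ATP; buffer 50mM Tris acetate pH 7.5, 10mM Mg acetate, Tween-20, BSA.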
HEK293 tox: HEK 293 cell cytotoxicity | 94,000 compounds, 6.6% hits | Potency, µM (highest dose often 115 µM), without a hit: at the top dose activity change, negative = cytotoxicity, actives largely listed as inhibitors | HEK 293 viability, ATP luminescence (CellTiter-Glo), 48-72 h; note: nearly all actives have a fitted effect of over 60% in size
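Viability of HEK 293 cells, plated at 250 cells/well, was judged by cellular ATP after compound treatment for 48 or 72 hr. Luminescence was imaged 10 min after CellTiter-Glo addition at room temperature.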
NIH3T3 tox: NIH 3T3 cell cytotoxicity; NIH 3T3 viability, CellTiter-Glo ATP luminescence, 48-72 h; 94,000 compounds, 4.3% hits; AID 1345082; Potency, µM (doses to about 96.7 µM), for inactives: at the top dose activity change, negative = cytotoxicity, actives largely listed as inhibitors; note: nearly all actives have a fitted effect of over 55% in size
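Cytotoxicity is measured as loss of cellular ATP: NIH 3T3 cells (400/well) are exposed to compound for 48 or 72 hr at 37 °C, then CellTiter-Glo luminescence is imaged after 10 min at room temperature.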
SNCA viab count: cell viability loss counter-screen; HEK-293-SNCA-luc viability, GF-AFC fluorescence, 24 h; Potency, µM (highest dose often 57.1 µM), inactives show at the top dose activity change, negative = cytotoxicity, usual class: cytotoxic; 150,000 compounds, 0.12% hits; AID 1671193;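 note: 0% = DMSO-treated cells and -100% = medium-only wells without cells; nearly all actives have a fitted effect of over 30% in size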
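Cytotoxicity counterscreen: after 24 h compound treatment of genome-edited SNCA-luciferase HEK-293 cells, live-cell protease substrate GF-AFC read by fluorescence after 30 min; activity scaled between DMSO (0%) and medium-only (-100%), curves Hill-fitted.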
SNCA expr inh: reduces expression of the alpha-synuclein gene; HEK-293 SNCA-luciferase knock-in, luminescence, 24 h; Potency, µM (titrated, usually from 57.2 µM), inactives show top-dose activity change, negative = inhibition, most hits filed as inhibitors; 140,000 compounds, 0.17% hits; AID 1671194;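 note: plate controls were DMSO cells for no effect and cell-free wells for full effect; nearly all actives have a fitted effect of over 45% in size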
* = called active by the depositor; [ ] = remark or other dose. Unless noted, calls come from the whole dose curve; as a rule, active = well fitted curve in the direction sought with a large enough effect; inconclusive = small, poorly fitted or top-dose-only effect, or another doubt; inactive = no such curve, though single readings can be large; an effect the other way counts as inactive or inconclusive. Unless noted, % is set by controls: 0 for no effect and ±100 for the full control effect; potency is the fitted concentration of half-maximal effect.

What do the screens show for `OC(c1nc(Nc2ccc(Cl)c(C(F)(F)F)c2)n[nH]1)C1CC1` (stereo unspecified)?
hNpr1 antagonist: inconclusive; Luciferase inh: inconclusive; HEK293 tox: 56µM*; NIH3T3 tox: 50µM*; SNCA viab count: -17%[87.6 µM]; SNCA expr inh: 1%[87.6 µM]

How did COc1ccc(-c2cc(C[C@@H]3CC[C@H](O)[C@@H](CN(C)C)O3)no2)cc1 do in these assays?
hNpr1 antagonist: -29%[70.6 µM]; Luciferase inh: inconclusive; HEK293 tox: -7%[172 µM]; NIH3T3 tox: -16%[174 µM]; SNCA viab count: 4%[87.6 µM]; SNCA expr inh: 36%[87.6 µM]

How did CC1CCN(c2ccc(-c3cccc(N)c3)nn2)CC1 do in these assays?
hNpr1 antagonist: 0.63µM*; Luciferase inh: 0.1µM*; HEK293 tox: 32µM*; NIH3T3 tox: 32µM*; SNCA viab count: -19%; SNCA expr inh: 1.4µM*

How did O=C(NCc1ccc2c(c1)OCO2)c1nc2cccnc2n(Cc2ccccc2)c1=O do in these assays?
HEK293 tox: 79µM*; NIH3T3 tox: inconclusive; SNCA viab count: -1%; SNCA expr inh: 11%

How did CC1=C[C@@H](CN(C)CCO)[C@H](C(C)C)C[C@H]1Cc1nnc(-c2ccccc2)o1 do in these assays?
hNpr1 antagonist: -2%[70.6 µM]; Luciferase inh: inactive; HEK293 tox: inconclusive; NIH3T3 tox: inconclusive; SNCA viab count: inconclusive; SNCA expr inh: 7%[87.6 µM]

Results for COc1ccc(OC)c(NC(=O)c2cc(-c3ccc[nH]3)n[nH]2)c1 ?
hNpr1 antagonist: -8%; Luciferase inh: inconclusive; HEK293 tox: 40µM*; NIH3T3 tox: 45µM*; SNCA viab count: -13%; SNCA expr inh: -19%

How did Cc1cc(Cn2cc3c4c(cccc42)[C@H](CC(C)C)N[C@H](C(=O)NC2CCC2)C3)no1 do in these assays?
hNpr1 antagonist: 4%[70.6 µM]; Luciferase inh: inactive; HEK293 tox: 79µM*; NIH3T3 tox: inconclusive; SNCA viab count: 2%[87.6 µM]; SNCA expr inh: 11%[87.6 µM]

Results for COc1cccc(C(=O)N2CCC(C(=O)N3CCC(N4CCCC4=O)CC3)CC2)c1 ?
HEK293 tox: -3%; NIH3T3 tox: -26%; SNCA viab count: 12%; SNCA expr inh: -7%

Results for COCCC(=O)N1CCN(C(=O)N2CC3CC(C2)[C@H]2CCCC(=O)N2C3)CC1 (stereo partly specified) ?
hNpr1 antagonist: 2%; Luciferase inh: inactive; HEK293 tox: -2%; NIH3T3 tox: inactive; SNCA viab count: 4%; SNCA expr inh: -8%

How did COc1ccc(CN2C[C@H](O)C[C@H]2c2nc(-c3cccc(C)c3)no2)c2ccccc12 do in these assays?
hNpr1 antagonist: -27%[70.6 µM]; Luciferase inh: 20µM*; HEK293 tox: 100µM*; NIH3T3 tox: 79µM*; SNCA viab count: -7%[87.6 µM]; SNCA expr inh: 114%[87.6 µM]

What do the screens show for `Cc1cnc(NC(=O)c2ccc3c(c2)OCCN(Cc2ncccn2)C3)s1`?
hNpr1 antagonist: 0%[70.6 µM]; Luciferase inh: 40µM*; HEK293 tox: inconclusive; NIH3T3 tox: -30%[138 µM]; SNCA viab count: -5%[87.6 µM]; SNCA expr inh: 54%[87.6 µM]

Results for Cc1nnc(-c2cc(-c3ccc([S+](C)(=O)[O-])cc3)ccn2)n1Cc1ccccc1 ?
hNpr1 antagonist: -11%[70.6 µM]; Luciferase inh: inactive; HEK293 tox: inconclusive; NIH3T3 tox: inconclusive; SNCA viab count: -8%[87.6 µM]; SNCA expr inh: -23%[87.6 µM]

What do the screens show for `COc1ccccc1N1CCCc2ncc(C(=O)N3CCCC[C@@H]3Cc3ccccc3)cc21`?
hNpr1 antagonist: -17%; Luciferase inh: inactive; HEK293 tox: inconclusive; NIH3T3 tox: inconclusive; SNCA viab count: -13%; SNCA expr inh: 7%

Results for COc1cc(/C=C/C(=O)OCC2OC(OC3(CO)OC(CO)C(O)C3O)C(O)C(O)C2O)ccc1O (stereo unspecified) ?
SNCA viab count: 1%[23.9 µM]

What do the screens show for `CC1(c2ccccc2)N(Cc2ccccc2C#N)C(=O)OC12CCN(C(=O)CCc1cccnc1)CC2` (stereo unspecified)?
hNpr1 antagonist: 0%; Luciferase inh: inactive; HEK293 tox: 2%; NIH3T3 tox: inconclusive; SNCA viab count: -3%; SNCA expr inh: 13%

How did CSc1ccc(-c2cccc(CN3CCC(NC(=O)c4ccccc4C)CC3)c2)cc1 do in these assays?
HEK293 tox: -35%; NIH3T3 tox: -23%

Results for COc1ccc(C(=O)N2CCCC(c3nn(-c4ccc(OC)cc4)c(=O)[nH]3)C2)cc1 (stereo unspecified) ?
hNpr1 antagonist: 17%; Luciferase inh: inactive; HEK293 tox: -12%; NIH3T3 tox: -31%; SNCA viab count: -25%; SNCA expr inh: 2%

What do the screens show for `COc1ccc(CN2C(=O)COC[C@@H]2[C@H](O)c2ccc(NC(=O)c3ccc(C(C)(C)C)cc3)cc2)cc1`?
hNpr1 antagonist: 3%; Luciferase inh: 14µM*; HEK293 tox: 28µM*; NIH3T3 tox: 22µM*; SNCA viab count: inconclusive; SNCA expr inh: 4%

Results for O=C1CC2(CCN(Cc3ccccc3)CC2)Oc2ccccc21 ?
hNpr1 antagonist: -18%[70.6 µM]; Luciferase inh: inconclusive; HEK293 tox: inconclusive; NIH3T3 tox: inconclusive; SNCA viab count: 6%[87.6 µM]; SNCA expr inh: 30%[87.6 µM]

What do the screens show for `COc1ccccc1-c1cccc(C(=O)N2CCN(C(=O)c3ccc(C(F)(F)F)cc3)CC2)c1`?
HEK293 tox: inconclusive; NIH3T3 tox: inconclusive; SNCA viab count: 6%[12.5 µM]; SNCA expr inh: -18%

How did COc1ccccc1-c1nnc([C@H]2CCN(Cc3ccccn3)C2)o1 do in these assays?
hNpr1 antagonist: -5%[70.6 µM]; Luciferase inh: inactive; HEK293 tox: inconclusive; NIH3T3 tox: 35µM*; SNCA viab count: -10%[87.6 µM]; SNCA expr inh: 2%[87.6 µM]

How did Cc1ccc(-c2cc(N3CCCN(C(=O)c4cccc(N(C)C)c4)CC3)n[nH]2)cc1C do in these assays?
hNpr1 antagonist: inconclusive; Luciferase inh: inconclusive; HEK293 tox: inconclusive; NIH3T3 tox: 40µM*; SNCA viab count: 18µM*; SNCA expr inh: -27%

How did Cc1ccc(NC(=O)c2ccc3c(c2)N(C)C2CCCCCN2C3=O)cc1 (stereo unspecified) do in these assays?
hNpr1 antagonist: 3%; Luciferase inh: inconclusive; HEK293 tox: inconclusive; NIH3T3 tox: inconclusive; SNCA viab count: 2%[12.5 µM]; SNCA expr inh: 110%

How did O=C(NCc1nnc2ccc(-c3ccccc3)nn12)c1ccc(Cl)cc1 do in these assays?
hNpr1 antagonist: 3%; Luciferase inh: inactive; HEK293 tox: -28%; NIH3T3 tox: inconclusive; SNCA viab count: -15%; SNCA expr inh: 1%

Results for O=C(CC1CCOC2(CCN(C3CCN(Cc4ccccc4)CC3)CC2)C1)N1CCCC1 (stereo unspecified) ?
hNpr1 antagonist: -6%; Luciferase inh: inactive; HEK293 tox: inconclusive; NIH3T3 tox: inconclusive; SNCA viab count: 10%; SNCA expr inh: -8%
